Inconclusive results are not listed. A number with no mark means an inactive call. The source made the active and inactive calls. The call rests on the fitted dose curve; in most records, active means well fitted cell-killing curve with a large enough effect in the repeat runs; inconclusive means weak or mixed curves; inactive means no such curve, though single readings can be large or run the other way.
On the % scale 0 is the no-effect control and ±100 the full control effect; potency means the concentration at half of the fitted maximal effect.

The nature of the assay: qHTS assay to identify small molecule antagonists of the androgen receptor (AR) signaling pathway - cell viability counter screen (AID 743033; further: nearly all actives have a fitted effect of over 45% in size). Conditions: AR-bla HEK293 viability, CellTiter-Glo luminescence, 16 h; series mostly up to 58.5 µM; activity change, negative = cytotoxicity: at the top concentration. (In general: In qHTS, concentration-response curves come from the screen itself.)
`Cc1ccc(Nc2nccc(N(C)c3ccc4c(C)n(C)nc4c3)n2)cc1S(N)(=O)=O`: the “activity change, negative = cytotoxicity” value was -26.3%.
As for `CC(=N\O)/C(C)=N/O`, the “activity change, negative = cytotoxicity” value was 1.37%.
Consider `O=C(CS)OCCOC(=O)CS`, for which the “activity change, negative = cytotoxicity” value is -15.5%.
As to `Cc1ccccc1N1C(=O)c2cc(S(N)(=O)=O)c(Cl)cc2NC1C` (stereo not given), the Potency entry was “inactive”.
For `CC(CCc1ccc2c(c1)OCO2)NN` (stereo not given), the “activity change, negative = cytotoxicity” value was -9.19%.
With `CCCCCC=CCC=CCCCCCCCC(=O)OCC`, the “activity change, negative = cytotoxicity” value was -4.61%.
With `CC(C)(O)c1ccccc1CC[C@@H](SCC1(CC(=O)O)CC1)c1cccc(/C=C/c2ccc3ccc(Cl)cc3n2)c1`, the “activity change, negative = cytotoxicity” value was -13.2%.
Still for that read-out and setting: as for `CC1=NN(c2ccc(C(=O)O)cc2)C(=O)C1`, the figure is 10.4%; as for `O=C(O)c1snc(Cl)c1Cl`, -7.31%; as for `O=C(N/N=C/c1ccc([N+](=O)[O-])o1)c1ccc(O)cc1`, -23.8% [at 27 µM].
Turning to `C[N+]1(C)CCC(=C(c2ccccc2)c2ccccc2)CC1`, the “activity change, negative = cytotoxicity” value was -13.3% [at 27 µM].
Same read-out and setting: the same measure for `CCCOc1ccc(S(=O)(=O)N2CCN(CC)CC2)cc1-c1nc2c(CC)n(Cc3ccccn3)nc2c(=O)[nH]1`: -13.7%.
As for `Nc1ccc(C(=O)OCCCOC(=O)c2ccc(N)cc2)cc1`, the “activity change, negative = cytotoxicity” value is -7.22%.
Turning to `CO[C@@]12[C@H](COC(N)=O)C3=C(C(=O)C(C)=C(N)C3=O)N1C[C@@H]1N[C@@H]12`, the “activity change, negative = cytotoxicity” value was 7.81%.
As to `CC(=O)Nc1ccc(N)cc1`, the “activity change, negative = cytotoxicity” value was 0.181% [at 78.9 µM].
Regarding `C=CC(=C)CCCC(C)(C)OC(C)=O`, the “activity change, negative = cytotoxicity” value was 10.1%.
For the compound `C[C@@H]1C[C@H]2[C@@H]3CCC4=CC(=O)C=C[C@]4(C)[C@@]3(F)[C@@H](O)C[C@]2(C)[C@@]1(O)C(=O)CO`, the “activity change, negative = cytotoxicity” value is -8.95% [at 78.9 µM].
Same read-out and setting: the same measure for `c1ccc(COCc2ccccc2)cc1`: 2.95% [at 78.9 µM]; for `CC1(C)O[C@@H]2C[C@H]3[C@@H]4CCC5=CC(=O)C=C[C@]5(C)[C@H]4[C@@H](O)C[C@]3(C)[C@]2(C(=O)CO)O1`: 3.55%; for `CC(C)C(OC(=O)c1ccccc1)C(C)(C)COC(=O)c1ccccc1` (stereo not given): 1.55%.
Same read-out and setting: the same measure for `Cc1ccc(S(=O)(=O)NC2CCCCC2)cc1`: 0.635%.
Turning to `ON(Cc1ccccc1)Cc1ccccc1`, the “activity change, negative = cytotoxicity” value was -9.72%.
As to `CC(=O)OCC(=O)[C@H]1CC[C@H]2[C@@H]3CCC4=CC(=O)CC[C@]4(C)[C@H]3CC[C@]12C`, the “activity change, negative = cytotoxicity” value is 11%.
On to `COCCOC`, for which the “activity change, negative = cytotoxicity” value is 0.384%.
In the case of `CC(C)(C)C(=O)O`, the “activity change, negative = cytotoxicity” value was -0.618% [at 78.9 µM].
For the compound `Fc1c(F)c(F)c(Br)c(F)c1F`, the “activity change, negative = cytotoxicity” value is 3.35%.
For the compound `CCC(C)=O`, the “activity change, negative = cytotoxicity” value is 4.36%.
On the same count and under the same terms, the same measure for `CC1CC(=O)NN=C1c1ccc(NCC(C)(C)NCC(O)COc2cc(Cl)ccc2C#N)cc1` (stereo not given): -0.297%.
As for `CC(N)CN` (stereo not given), the “activity change, negative = cytotoxicity” value was -2.11% [at 78.9 µM].
As for `CCCCOC(=O)CCS`, the “activity change, negative = cytotoxicity” value is 11.3%.
Same read-out and setting: the same measure for `CC[C@@H]([C@H](C)O)n1ncn(-c2ccc(N3CCN(c4ccc(OC[C@@H]5CO[C@@](Cn6cncn6)(c6ccc(F)cc6F)C5)cc4)CC3)cc2)c1=O`: -5.55%; for `Cc1cc(S(=O)(=O)O)ccc1N=Nc1c(O)ccc2ccccc12`: 5.54%; for `O=C(O)C(Cc1cc(I)c(O)c(I)c1)c1ccccc1` (stereo not given): -6.18%.
Regarding `Fc1ccccc1[C@@H](F)COC1CCC(Nc2ncnc3[nH]ncc23)CC1` (stereo not given in full), the Potency was 49 µM (active).
Regarding `CCCCC(=O)O[C@]1(C(=O)CO)CC[C@H]2[C@@H]3CCC4=CC(=O)CC[C@]4(C)[C@H]3[C@@H](O)C[C@@]21C`, the “activity change, negative = cytotoxicity” value is -5.05%.

Values taken from PubChem BioAssay (Tox21).
